40 compounds from PubChem BioAssay (Tox21) can be followed below.

Results filed as inconclusive are left out. Unmarked numbers belong to inactive results. Activity calls are given as the source filed them. The call rests on the fitted dose curve.
On the % scale 0 is the no-effect control and ±100 the full control effect.

The target in this assay is Thyrotropin receptor (Homo sapiens) (UniProt P16473). Nature of the assay: qHTS assay to identify small molecule antagonists of the thyroid stimulating hormone receptor (TSHR) signaling pathway (AID 1259385). Further: nearly all actives have a fitted effect of over 20% in size. Particulars: TSHR-HEK293 cAMP HTRF, TSH-stimulated antagonist mode; series mostly up to 92.4 µM. The source says: U.S. Tox21 Program National Center for Advancing Translational Sciences [NCATS] NIH Chemical Genomics Center [NCGC] U.S. Environmental Protection Agency [EPA] National Institutes of Environmental Health Sciences [NIEHS] National Toxicology Program [NTP] U.S. Food and Drug Administration [FDA] Tox21 Assay Overview: TSHR is the receptor for thyrotropin (thyroid stimulating hormone or TSH), a member of the glycoprotein hormone family. TSH is released by the anterior pituitary gland and is the main regulator of thyroid gland growth and development. Upon binding circulating thyrotropin, a G-protein signal cascade activates adenylyl cyclase and […] cAMP concentration is increased. cAMP is a key second messenger involved extensively in cellular signal transduction pathways associated with the majority of G-protein coupled receptors (GPCRs). The activation of these GPCRs by neurotransmitters, lipids, nucleotides, peptides and hormones results in the activation or the inhibition of plasma membrane-bound adenylate cyclase through heterotrimeric G-proteins. A cell-based TSHR assay can be used to screen chemical compounds that modulate TSHR either in agonist or antagonist mode.
Sequence of Thyrotropin receptor (Homo sapiens) (P16473 whole entry, looked up): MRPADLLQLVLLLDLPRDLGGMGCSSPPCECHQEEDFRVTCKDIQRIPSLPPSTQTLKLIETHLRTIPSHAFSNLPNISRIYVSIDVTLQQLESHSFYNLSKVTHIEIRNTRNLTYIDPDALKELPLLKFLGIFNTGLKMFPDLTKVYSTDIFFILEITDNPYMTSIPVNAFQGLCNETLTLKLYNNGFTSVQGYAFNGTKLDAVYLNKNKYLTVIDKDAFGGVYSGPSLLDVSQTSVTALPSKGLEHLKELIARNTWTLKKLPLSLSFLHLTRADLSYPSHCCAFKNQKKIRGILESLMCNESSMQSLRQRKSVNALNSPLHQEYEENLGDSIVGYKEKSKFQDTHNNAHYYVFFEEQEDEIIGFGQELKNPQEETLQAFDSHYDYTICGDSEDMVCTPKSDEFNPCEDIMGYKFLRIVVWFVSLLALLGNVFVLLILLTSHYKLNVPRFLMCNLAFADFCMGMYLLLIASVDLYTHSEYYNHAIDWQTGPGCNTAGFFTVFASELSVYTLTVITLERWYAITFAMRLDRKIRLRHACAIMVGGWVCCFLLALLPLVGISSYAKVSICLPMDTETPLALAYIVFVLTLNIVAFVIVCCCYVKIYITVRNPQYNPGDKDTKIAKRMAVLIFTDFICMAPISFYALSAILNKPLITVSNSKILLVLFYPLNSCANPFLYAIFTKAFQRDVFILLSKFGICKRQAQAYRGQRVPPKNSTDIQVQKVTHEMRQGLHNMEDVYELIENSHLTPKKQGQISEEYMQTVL
Tox21 Assay Protocol Summary: TSHR-Hek293 cells were dispensed at 800 cells/4uL/well in 1536-well white plates using a Multidrop dispenser. After the assay plates were incubated at a 37C/5% CO2 incubator for 18 hrs, 23 nL of compounds dissolved in DMSO, positive controls or DMSO only was transferred to the assay plate by a pin tool, followed by 1 ul medium containing Ro20-1724. For the antagonist mode screening, 1 uL of TSH was added on the top of the cell/compound mixtures to achieve a final agonist concentration of 1.5 ng/mL. After 30 min of incubation at room temperature, 2.5 ul/well of cAMP-d2 and 2.5 ul/well of anti-cAMP-cryptate were added respectively into the assay plates using a Flying Reagent Dispenser. The plates were incubated at room temperature for 1 hr. The fluorescence intensity in the plates was measured using an Envision plate reader. Each test compound was measured at 15 concentrations and in triplicates.
A general note: In qHTS, concentration-response curves come from the screen itself.
In the case of `CCCCCCCCCCCCOC(C)=O`, the compound was classed as inactive.
With `CCCC(C)CC` (stereo not given), the result was inactive.
On the same count and under the same terms, next, `Cc1oc(=O)oc1CN1CCN(c2cc3c(cc2F)c(=O)c(C(=O)O)c2n3C(C)S2)CC1` (stereo not given): “inactive”.
On the same count and under the same terms, to `CO/N=C(/C(=O)N[C@@H]1C(=O)N2C(C(=O)O)=C(Cn3nnc(C)n3)CS[C@H]12)c1csc(N)n1` belongs “inactive”.
On the same count and under the same terms, next, `CCCCCC1Nc2cc(C(F)(F)F)c(S(N)(=O)=O)cc2S(=O)(=O)N1` (stereo not given): “inactive”; `CC(C)(CO)[C@@H](O)C(=O)NCCCO`: “inactive”; `C[C@@H]1C[C@H]2[C@@H]3C[C@H](F)C4=CC(=O)C=C[C@]4(C)[C@@]3(F)[C@@H](O)C[C@]2(C)[C@@]1(O)C(=O)CO`: “inactive”.
Take `COc1cc(C=O)ccc1OC(=O)C(C)C`: the call was inactive.
For the compound `Nc1c(NC/C=C\COc2cc(CN3CCCCC3)ccn2)c(=O)c1=O`, the activity change, negative = inhibition is -4.41% [at 19 µM].
`Cc1ccccc1C(=O)N1CC/C(=N\OS(=O)(=O)O)c2ccc(Cl)cc21`: the compound was classed as inactive.
Regarding `O=C(O)Cc1cccc(-c2cc(CCCCCCc3ccc(O[C@H]4O[C@H](CO)[C@@H](O)[C@H](O)[C@@H]4O)c(-c4cccc(CC(=O)O)c4)c3)ccc2O[C@H]2O[C@H](CO)[C@@H](O)[C@H](O)[C@@H]2O)c1`, the activity change, negative = inhibition is -1.92% [at 0.349 µM].
For the compound `COc1cc2c3cc1Oc1cc(ccc1O)C[C@@H]1c4c(cc(OC)c(O)c4Oc4ccc(cc4)C[C@@H]3N(C)CC2)CC[N+]1(C)C`, the result was inactive.
For the compound `CCC(C)(C)C1CCC(=O)CC1`, the outcome was inactive.
Regarding `NCCc1ccn[nH]1`, the result was inactive.
The same measure, in the same setting: next, `Cc1nc([N+](=O)[O-])cn1-c1ccc([N+](=O)[O-])cc1`: “inactive”; `O=C(CN1CCN(Cc2ccc3c(c2)OCO3)CC1)N1c2ccccc2Sc2ccccc21`: “inactive”.
On to `CCN(CCC#N)c1ccccc1`, for which the outcome was inactive.
Turning to `C[C@H](CCC(=O)NCC(=O)O)[C@H]1CC[C@H]2[C@@H]3[C@H](O)C[C@@H]4C[C@H](O)CC[C@]4(C)[C@H]3C[C@H](O)[C@]12C`, the result was inactive.
On the same count and under the same terms, to `O=CN1CCOCC1` belongs “inactive”; to `Nc1cc(C(=O)O)ccc1Cl`, “inactive”.
On to `NC(=O)NC(=O)Cc1ccccc1`, for which the call was inactive.
The same measure, in the same setting: next, `F[Si-2](F)(F)(F)(F)F`: “inactive”; `c1ccc(CNc2ncnc3nc[nH]c23)cc1`: “inactive”.
The same measure, in the same setting: next, `FC(F)(F)/C(=N\OCC1OCCO1)c1ccc(Cl)cc1`: “inactive”.
Same read-out and setting: to `Nc1cc(Cl)cc(S(=O)(=O)O)c1O` belongs “inactive”.
Regarding `COCC(=O)Nc1c(I)c(C(=O)NCC(O)CO)c(I)c(C(=O)N(C)CC(O)CO)c1I` (stereo not given), the compound was called inactive.
The same measure, in the same setting: to `CCOC(=O)CCc1ccccc1` belongs “inactive”.
`C1=CCC(c2ccccc2)CC1` (stereo not given): the compound was called inactive.
The same measure, in the same setting: to `CCCCCC1CCCC(=O)O1` (stereo not given) belongs “inactive”; to `FC(F)(F)c1ccc(Cl)cc1Cl`, “inactive”; to `O=C(O)CCNC(=O)c1ccccc1`, “inactive”.
On the same count and under the same terms, to `CCOC(=O)CC#N` belongs “inactive”.
For the compound `Nc1ccnc(=O)[nH]1`, the compound was called inactive.
On to `CCC1Nc2cc(Cl)c(S(N)(=O)=O)cc2S(=O)(=O)N1` (stereo not given), for which the outcome was inactive.
Same read-out and setting: next, `CN[C@@H]1[C@@H](O)[C@@H](O[C@@H]2[C@H](O)[C@H](O[C@H]3OC(CN)=CC[C@H]3N)[C@@H](N)C[C@H]2N)OCC1(C)O` (stereo not given in full): “inactive”; `CCOC(=O)CCCCCCCCC(=O)OCC`: “inactive”.
With `N#CCCOCCOCCC#N`, the compound was called inactive.
Same read-out and setting: to `Cc1cccc(NC(=S)N(C)C)c1` belongs “inactive”; to `CCCCCC(=O)OCC`, “inactive”; to `COC(=O)CCC(=O)O`, “inactive”.
